The values that follow come from PubChem BioAssay (NCATS).

Assay [1] concerns the target 3',5'-cyclic-AMP phosphodiesterase 4B (Homo sapiens) (UniProt Q07343). Briefly: qHTS Assay for Inhibitors of PDE-IV (AID 607; active = well fitted activation curve with a large enough effect in the main read-out, with a control signal flat, not every such curve was filed as active; note: % of control where 0% means no effect). In a few lines:
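The readout is membrane depolarisation from a cAMP-sensing CNG channel, detected with a potential dye at ex 535/em 590. Cells were HEK293-derived (endogenous PDE-IV) at 1000 cells/well, titrated up to 22.9 uM final.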

A short description of assay [2]: Cell Viability - Mesenchymal (AID 546).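 Note: cells exposed to compound for 40 hours before reading.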 In a few lines: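 AC50 values reflect the drop in intracellular ATP in a human kidney mesenchymal line derived from normal glomeruli. Treatment lasts 40 hr at 37 °C in complete medium, and the signal comes from CellTiter-Glo luminescence.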
Assay [3] in a line: Cellular Toxicity (caspase-3) HepG2 (AID 654).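 Note: cells exposed to compound for 16 hours before reading; 0% = DMSO alone and 100% = caspase signal from 100 µM tamoxifen.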 The method, boiled down:
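HepG2 cells (1500/well) were treated 16 h at 37 °C in complete medium, then caspase 3/7 activity was read by Caspase-Glo luminescence. Data were normalized to DMSO and 100 uM tamoxifen; AC50 came from Hill-equation fits of qHTS concentration-response.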

Assay [4] is described as follows: Cellular Toxicity (caspase-3) Jurkat (AID 655).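 Note: cells exposed to compound for 16 h at 37 °C before reading.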 The settings on record: Jurkat caspase-3 activation, luminescence, DMSO = 0%, tamoxifen = 100%; at 92.2 µM (top of the series). In a few lines: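 5000 Jurkat cells/well; compound 16 hr, 37 °C; Caspase-Glo 3/7 added, 20 min RT; luminescence read. Norm: DMSO = 0%, tamoxifen 100 uM = 100%. AC50, Hill model.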
Assay [5] in a line: Cellular Toxicity (caspase-3) SHSY5Y (AID 657). In a few lines: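 qHTS, SH-SY5Y, 1500 cells/well, 5 h pre-incubation 37 °C; compound 16 h 37 °C; Caspase-Glo 3/7 1 h RT; luminescence. Norm.: DMSO = 0, 10 uM staurosporine = 100%. Hill fit → AC50.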
Assay [6] can be described thus: Cellular Toxicity (caspase-3) BJ (AID 658).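 Note: 0% = DMSO basal and 100% = 10 µM staurosporine.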 The method, boiled down: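 Readout: Caspase-Glo 3/7 luminescence increase in BJ cells after 16 hr treatment at 37 °C. Staurosporine and tamoxifen served as positive controls; AC50 values came from Hill modelling of data normalized to DMSO and 10 uM staurosporine.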
Assay [7] can be described thus: Cellular Toxicity (caspase-3) MRC-5 (AID 659).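 Note: 0% = DMSO basal and 100% = 10 µM staurosporine.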 The method, boiled down: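 Concentration-dependent caspase 3/7 activation is measured in human normal lung fibroblasts (MRC-5) following 16-hour treatment. AC50 values come from standard Hill-equation modeling of luminescence normalized to DMSO and 10 uM staurosporine.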
The nature of assay [8]: Cellular Toxicity (caspase-3) Mesangial (AID 660).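 Note: cells exposed to compound for 16 h before the caspase read.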 The method, boiled down:
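Human renal glomerular mesangial cells, 1000/well, 5 h at 37 C before 16 h compound treatment. Caspase-Glo 3/7 luminescence after 20 min; normalized to DMSO and 100 uM tamoxifen, AC50 from Hill fit.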

Assay [9] in a line: Cellular Toxicity (caspase-3) SK-N-SH (AID 661).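 Note: 0% = DMSO basal and 100% = 10 µM staurosporine.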 In a few lines: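 Human SK-N-SH neuroblastoma cells, 1500/well, were exposed to compounds for 16 hours at 37 °C. Caspase-Glo 3/7 luminescence was normalized to DMSO (basal) and 10 uM staurosporine (100%), and AC50 came from a Hill fit.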
The nature of assay [10]: Cellular Toxicity (caspase-3) H-4-II-E (AID 663).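 For caspase-3 activation: cells exposed to compound for 16 hr before readout.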 Note: potency is the fitted concentration of half-maximal effect. The settings on record: Potency: caspase-3 activation. In a few lines: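 Apoptosis induction is scored as increased luminescence from caspase 3/7 substrate cleavage in rat hepatoma H-4-II-E cells exposed to compound for 16 hr. Activity is scaled between DMSO and 100 uM tamoxifen.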
Assay [11] in a line: Cellular Toxicity (caspase-3) Hek293 (AID 664).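 Note: cells exposed to compound for 16 h at 37 °C before readout.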 The method, boiled down: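 HEK293 cells in complete medium treated 16 h at 37 °C, then Caspase-Glo 3/7 luminescence read after 20 min at room temperature. Normalized to DMSO and 100 uM tamoxifen; AC50 from Hill fit of concentration-response.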
Assay [12] is described as follows: Cellular Toxicity (caspase-3) N2a (AID 665).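 Note: compound exposure lasted 16 h at 37 °C before readout.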 In a few lines:
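Mouse N2a neuroblastoma cells, 1500 per well, treated 16 h at 37 °C in complete medium; caspase-3/7 activity by Caspase-Glo luminescence after 1 h. Normalized to DMSO and 10 uM staurosporine; AC50 from Hill fits.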

The nature of assay [13]: Cellular Toxicity (caspase-3) NIH 3T3 (AID 666).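 Note: caspase signal read after 16 h compound exposure; 0% = DMSO basal and 100% = 100 µM tamoxifen stimulation.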 In a few lines: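 Mouse NIH 3T3 fibroblasts (1000/well) treated 16 h at 37 C; caspase-3/7 activity measured by Caspase-Glo 3/7 luminescence after 20 min. Normalized to DMSO and 100 uM tamoxifen; AC50 from Hill fits.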
In assay [14] the target is Cytochrome P450 3A4 (Homo sapiens) (UniProt P08684). Put plainly: qHTS Assay for Inhibitors and Substrates of Cytochrome P450 3A4 (AID 884). Note: % is set by controls: 0 for no effect and ±100 for the full control effect; nearly all actives have a fitted effect of over 50% in size. The method, boiled down: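 20 nM human CYP3A4 with 25 uM Luciferin-PPXE (at KM) in 200 mM KPO4, preincubated 10 min with compound; NADPH regeneration started a 60 min RT reaction. Luciferin detected by luminescence, normalized to 57 uM ketoconazole as full inhibition.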
Sequence of Cytochrome P450 3A4 (Homo sapiens) (P08684 whole entry, looked up): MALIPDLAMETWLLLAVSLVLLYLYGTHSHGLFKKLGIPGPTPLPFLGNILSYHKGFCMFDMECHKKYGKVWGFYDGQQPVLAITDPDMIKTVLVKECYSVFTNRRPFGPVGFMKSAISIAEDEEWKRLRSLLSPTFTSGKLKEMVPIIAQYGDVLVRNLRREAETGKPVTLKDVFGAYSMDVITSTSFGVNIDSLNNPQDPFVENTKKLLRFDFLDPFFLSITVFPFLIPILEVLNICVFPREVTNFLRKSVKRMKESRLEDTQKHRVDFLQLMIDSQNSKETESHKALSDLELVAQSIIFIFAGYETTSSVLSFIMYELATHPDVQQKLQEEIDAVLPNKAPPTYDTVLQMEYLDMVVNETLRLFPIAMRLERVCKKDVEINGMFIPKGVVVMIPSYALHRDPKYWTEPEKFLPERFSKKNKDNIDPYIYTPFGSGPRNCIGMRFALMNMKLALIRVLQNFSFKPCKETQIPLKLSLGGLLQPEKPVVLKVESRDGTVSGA

The nature of assay [15]: Confirmation and Secondary Assay for Modulators of Hemoglobin Beta Chain Splicing at IVS2 654 locus (AID 910).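 Note: HeLa cells stably carrying EGFP split by mutant beta-globin IVS2-654 intron; per-well total GFP intensity by laser scanning cytometry after 2-day treatment; % of control where 0% means no effect.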 In a few lines:
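Readout: per-well total peak green fluorescence (488 nm ex, 500–520 nm em) from objects 5–250 µm, reflecting correct splicing of an EGFP-654 reporter. Compounds were applied for 2 days at 37 °C to overnight-plated HeLa EGFP-654 cells; controls were DMSO and 500 nM IVS2-654 PNA.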

The target in assay [16] is Guanine nucleotide-binding protein G(i) subunit alpha-1 (Homo sapiens) (UniProt P63096). Briefly: qHTS Assay for Inhibitors of RGS12 GoLoco Motif Activity (Green Fluorophore) (AID 879).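 Note: 0% = labeled peptide with Gαi1 and full inhibition = labeled peptide alone without protein; negative values mean loss of peptide binding seen as reduced polarization.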 In a few lines: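 Fluorescence polarization assay: 50 nM Gαi1 with 10 nM FITC-labeled RGS12 GoLoco peptide in 10 mM Tris pH 7.5, 150 mM NaCl, 0.1 mM GDP, 0.05% NP40, 10 min at room temperature with compound.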
Sequence of Guanine nucleotide-binding protein G(i) subunit alpha-1 (Homo sapiens) (P63096 whole entry, looked up): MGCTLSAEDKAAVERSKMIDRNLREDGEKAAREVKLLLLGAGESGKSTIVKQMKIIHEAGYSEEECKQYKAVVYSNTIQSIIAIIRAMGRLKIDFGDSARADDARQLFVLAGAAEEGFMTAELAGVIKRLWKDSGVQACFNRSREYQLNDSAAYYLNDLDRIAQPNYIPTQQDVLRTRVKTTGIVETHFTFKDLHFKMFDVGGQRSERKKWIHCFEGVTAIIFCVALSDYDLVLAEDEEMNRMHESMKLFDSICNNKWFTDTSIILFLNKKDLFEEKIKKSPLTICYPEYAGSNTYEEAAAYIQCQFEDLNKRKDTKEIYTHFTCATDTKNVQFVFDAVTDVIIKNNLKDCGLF

A number with no mark means an inactive call. Inconclusive results are not listed. The source made the active and inactive calls. Unless noted, calls come from the whole dose curve; as a rule, active = well fitted curve in the direction sought with a large enough effect; inconclusive = small, poorly fitted or top-dose-only effect, or another doubt; inactive = no such curve, though single readings can be large; an effect the other way counts as inactive or inconclusive.

Sequence of 3',5'-cyclic-AMP phosphodiesterase 4B (Homo sapiens) (Q07343 whole entry, looked up): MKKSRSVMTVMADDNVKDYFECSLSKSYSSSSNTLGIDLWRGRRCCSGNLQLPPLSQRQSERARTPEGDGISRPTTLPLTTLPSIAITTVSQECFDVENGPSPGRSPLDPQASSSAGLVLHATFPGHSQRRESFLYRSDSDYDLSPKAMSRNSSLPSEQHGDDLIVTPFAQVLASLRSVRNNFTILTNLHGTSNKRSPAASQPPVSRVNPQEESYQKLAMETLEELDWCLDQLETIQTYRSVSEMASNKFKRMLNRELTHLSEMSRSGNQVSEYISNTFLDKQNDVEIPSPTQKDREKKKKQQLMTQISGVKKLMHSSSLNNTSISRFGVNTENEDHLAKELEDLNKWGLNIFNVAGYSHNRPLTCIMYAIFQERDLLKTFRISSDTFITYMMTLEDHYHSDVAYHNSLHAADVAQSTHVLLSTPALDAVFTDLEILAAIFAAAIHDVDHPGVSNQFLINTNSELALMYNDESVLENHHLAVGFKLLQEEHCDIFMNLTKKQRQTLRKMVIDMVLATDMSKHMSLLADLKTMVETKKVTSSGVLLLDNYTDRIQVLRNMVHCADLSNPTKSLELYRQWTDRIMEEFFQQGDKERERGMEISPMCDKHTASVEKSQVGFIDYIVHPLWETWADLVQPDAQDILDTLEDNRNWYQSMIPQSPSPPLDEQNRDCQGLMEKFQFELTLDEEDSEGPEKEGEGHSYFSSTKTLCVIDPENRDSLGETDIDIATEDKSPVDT

For the compound `NS(=O)(=O)c1cc(C(=O)O)cc(N2CCCC2)c1Oc1ccccc1`, in assay [1], the outcome was inactive.

With `C[N+]1(C)CCC(=C(c2ccccc2)c2ccccc2)CC1`, the result in [1] was inactive.

For `COc1cc([C@H]2Oc3cc([C@H]4Oc5cc(O)cc(O)c5C(=O)[C@@H]4O)ccc3O[C@@H]2CO)ccc1O`, the outcome in [2], in assay [3], in assay [5], in [6], in assay [7] and in [8] was inactive. Moreover, the outcome in assay [9], in assay [11] and in assay [12] was inactive. The caspase-3 activation in assay [4] was 7.36%. Moreover, the Potency in [10] was 31.6 µM (active).

Take `CCCCNc1ccc(C(=O)OCCOCCOCCOCCOCCOCCOCCOCCOCCOC)cc1`: in [1], the result was inactive.

Turning to `CCOc1ccccc1C(N)=O`, the call in [2], in [3], in assay [5], in assay [6], in assay [7] and in [8] was inactive. Moreover, the call in assay [9], in assay [11], in assay [12] and in assay [13] was inactive. In addition, in assay [4], the caspase-3 activation is -0.33%. In addition, the Potency entry in [10] and in [14] was “inactive” each time.

In the case of `NC(=O)c1ccccc1O`, the result in assay [2], in assay [3], in [5], in assay [6], in [7] and in assay [8] was inactive. The outcome in assay [9], in assay [11], in assay [12], in assay [13] and in [15] was inactive. Further, the caspase-3 activation in assay [4] is -0.838%. Moreover, the Potency entry in assay [10] and in assay [14] was “inactive” throughout.

Turning to `NS(=O)(=O)Cc1noc2ccccc12`, the call in assay [1] and in [16] was inactive.

As to `CCc1oc2ccccc2c1C(=O)c1cc(Br)c(O)c(Br)c1`, the compound was called inactive in [1].

On to `C=C[C@H]1CN2CC[C@H]1C[C@@H]2[C@@H](O)c1ccnc2ccc(OC)cc12`, for which the outcome in assay [2], in [3], in assay [5], in assay [6], in [7] and in assay [8] was inactive. For the same compound, the outcome in assay [9], in assay [11], in [12] and in assay [13] was inactive. Moreover, the Potency result in assay [10] was “inactive”.

For the compound `CCCN(CCC)S(=O)(=O)c1ccc(C(=O)O)cc1`, the result in [2], in assay [1], in assay [3], in assay [5], in [6] and in [7] was inactive. Also, the result in [8], in [9], in assay [11], in assay [12], in assay [13] and in [15] was inactive. For the same compound, in assay [4], the caspase-3 activation is 1.65%. Besides, the Potency result in [10] and in [14] was “inactive” each time.

`CN1CCc2cccc3c2[C@H]1Cc1ccc(O)c(O)c1-3`: the call in [1] was inactive.

`COc1ccc(C(Cl)=C(c2ccc(OC)cc2)c2ccc(OC)cc2)cc1`: the compound was called inactive in assay [2], in [3], in assay [5], in assay [6], in assay [7] and in assay [8]. Besides, the result in assay [9], in [11], in [12], in [13] and in assay [15] was inactive. Also, in assay [4], the caspase-3 activation was 2.72%. Moreover, the Potency result in [10] and in assay [14] was “inactive” each time.

For the compound `CN1CCC[C@@H]1CCO[C@](C)(c1ccccc1)c1ccc(Cl)cc1`, the compound was called inactive in assay [1] and in assay [16].

`N=C(N)N1CCc2ccccc2C1`: in assay [1], the compound was called inactive.

With `CC(C)(C)NC[C@H](O)COc1nsnc1N1CCOCC1`, the result in [1] and in assay [16] was inactive.

For the compound `O=C(O)CCc1nc2ccccc2[nH]1`, the result in assay [1] was inactive.

As to `CC(C)(C)NC[C@H](O)COc1cccc2c1CCCC2=O`, the result in [1] was inactive.

With `NCCNc1cccc2ccccc12`, the outcome in assay [2], in assay [3], in assay [5], in assay [6], in assay [7] and in [8] was inactive. The compound was classed as inactive in assay [9], in assay [11], in assay [12] and in assay [13]. Also, in assay [4], the caspase-3 activation is 6.22%. The Potency result in [10] and in [14] was “inactive” each time.

For `O=C(O)c1ccc(S(=O)(=O)N(Cl)Cl)cc1`, the result in [2], in assay [3], in [5], in [6], in assay [7] and in [8] was inactive. In addition, the outcome in assay [9], in assay [11], in assay [12], in assay [13] and in [15] was inactive. Further, the caspase-3 activation in assay [4] was 0.943%. In addition, the Potency entry in [10] and in [14] was “inactive” throughout.

Take `CCOc1ccc(NC(C)=O)cc1`: the compound was called inactive in [2], in assay [1], in assay [3], in assay [5], in [6] and in assay [7]. Besides, the compound was classed as inactive in assay [8], in assay [9], in assay [11], in assay [12], in assay [13] and in [15]. The caspase-3 activation in assay [4] was -0.173%. Besides, the Potency result in assay [10] was “inactive”.

Turning to `Oc1c(Cl)cc(Cl)c(Cl)c1Cc1c(O)c(Cl)cc(Cl)c1Cl`, the outcome in assay [2], in assay [3], in [5], in assay [6], in assay [7] and in [8] was inactive. The outcome in [9], in assay [11], in [12], in [13] and in [15] was inactive. In assay [10], the Potency entry was “inactive”.

Turning to `Cl/C(=C\n1cncn1)c1ccc(Cl)cc1Cl`, the compound was called inactive in assay [1].

In the case of `COc1ccc(C(=O)c2ccccc2)c(O)c1`, the compound was called inactive in [2], in assay [1], in assay [3], in assay [5], in assay [6] and in assay [7]. Further, the compound was called inactive in assay [8], in assay [9], in assay [11], in assay [12], in [13] and in assay [15]. Also, the caspase-3 activation in assay [4] was 25.4%. For the same compound, the Potency result in assay [10] and in assay [14] was “inactive” each time.
